Seven compounds from PubChem BioAssay (Tox21) can be followed below.

Values without a mark were called inactive. Records with an inconclusive call do not appear. The source made the active and inactive calls. Unless noted, calls come from the whole dose curve; as a rule, active = well fitted curve in the direction sought with a large enough effect in the repeat runs; inconclusive = weak or mixed curves; inactive = no such curve, though single readings can be large; an effect the other way counts as inactive or inconclusive.

The nature of experiment [1]: qHTS assay to identify small molecule antagonists of the androgen receptor (AR) signaling pathway using the MDA cell line in the presence of 0.5 nM R1881 - cell viability counter screen (AID 1259242). Note: nearly all actives have a fitted effect of over 45% in size. The procedure, abridged:
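Cytotoxicity toward MDA-kb2 cells is measured by CellTiter-Fluor live-cell protease fluorescence after 16 hr compound exposure at 37C in the presence of 0.5 nM R1881 stimulator.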

Experiment [2] addresses Estrogen receptor (Homo sapiens) (UniProt P03372). The experiment in a line: qHTS assay to identify small molecule antagonists of the estrogen receptor alpha (ER-alpha) signaling pathway using the BG1 cell line in the presence of 0.1 nM 17-beta-estradiol (AID 1259244). Note: nearly all actives have a fitted effect of over 50% in size. The procedure, abridged:
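After 5 days in hormone-depleted medium (charcoal-stripped serum, no phenol red), VM7Luc4E2 cells were seeded, incubated 24 h, then co-treated with compound and 0.1 nM (final) estradiol for 22 h before luminescence detection.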
On the technique in general: In qHTS, concentration-response curves come from the screen itself.

Experiment [3] can be described thus: qHTS assay to identify small molecule HDAC inhibitors (AID 1259364). Note: top concentration of the series differs between compounds; nearly all actives have a fitted effect of over 45% in size. The procedure, abridged: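 Homogeneous cell-based luminescent assay of endogenous class I/II HDAC activity; HCT-116 cells, 2 h compound exposure, 30 min HDAC-Glo development at RT.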
Experiment [4] can be described thus: qHTS assay to identify small molecule HDAC inhibitors - cell viability counter screen (AID 1259365). Note: series mostly up to about 92 µM; nearly all actives have a fitted effect of over 50% in size. The procedure, abridged:
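To flag cytotoxic hits, 1,500 wild-type HCT-116 cells per well, plated the day before, receive test compounds for 2hr at 37 C before CellTiter-Glo reagent and a luminescence read.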

Experiment [5] can be described thus: qHTS assay to identify small molecule agonists of the sonic hedgehog signaling (Shh) pathway - cell viability counter screen (AID 1259366). Note: nearly all actives have a fitted effect of over 50% in size. The procedure, abridged:
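Fluorescence from CellTiter-Fluor reports live cells in this counter screen. NIH/3T3-derived Gli1-Luc reporter cells receive test compounds for 24hr at 37C; reagent goes in at 23hr.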

A short description of experiment [6]: qHTS assay to identify small molecule agonists of the sonic hedgehog signaling (Shh) pathway (AID 1259368; calls by dose curve;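 note: NIH/3T3-derived 3T3Gli1-Luc cells carrying a stable Gli1-driven firefly luciferase reporter; series mostly up to about 92 µM; nearly all actives have a fitted effect of over 15% in size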). The procedure, abridged: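 Steps: seed 3T3 Gli1-Luc cells, incubate 4 hr at 37 C, pin-transfer compounds in DMSO alongside a positive control, incubate 24 hr, add luciferase detection reagent, wait 30 min at room temperature, read luminescence.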
Experiment [7] in a line: qHTS assay to identify small molecule antagonists of the sonic hedgehog signaling (Shh) pathway (AID 1259369; calls by dose curve; note: nearly all actives have a fitted effect of over 45% in size; note: potency is the fitted concentration of half-maximal effect). In a few lines: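 Inhibition of Shh signalling is measured as reduced Gli1-response-element firefly luciferase output in an NIH/3T3-derived stable reporter clone stimulated with conditioned medium for 24hr.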
Experiment [8] is described as follows: qHTS assay to identify small molecule antagonists of the sonic hedgehog signaling (Shh) pathway - cell viability counter screen (AID 1259367). Note: nearly all actives have a fitted effect of over 55% in size. The procedure, abridged: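 NIH/3T3-derived Gli1-Luc reporter cells (2,000 per well) rested 4 hr at 37 C, then received DMSO compounds plus conditioned medium. After 23 hr of treatment, CellTiter-Fluor was added for 1 hr at 37C and fluorescence read.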

A short description of experiment [9]: qHTS assay to identify small molecule phospholipidosis (PLD) inducers (AID 1259344; active = well fitted curve in the direction sought with a large enough effect; an effect the other way counts as inactive or inconclusive). In a few lines: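 HepG2 cells on collagen I, attached 4 h at 37 C, were co-treated with compound and LipidTOX Red dye for 24 h at 37 C, then fixed with paraformaldehyde plus Hoechst 33342 and imaged by high-content microscopy for phospholipid accumulation.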
% is set by controls: 0 for no effect and ±100 for the full control effect.

Sequence of Estrogen receptor (Homo sapiens) (P03372 whole entry, looked up): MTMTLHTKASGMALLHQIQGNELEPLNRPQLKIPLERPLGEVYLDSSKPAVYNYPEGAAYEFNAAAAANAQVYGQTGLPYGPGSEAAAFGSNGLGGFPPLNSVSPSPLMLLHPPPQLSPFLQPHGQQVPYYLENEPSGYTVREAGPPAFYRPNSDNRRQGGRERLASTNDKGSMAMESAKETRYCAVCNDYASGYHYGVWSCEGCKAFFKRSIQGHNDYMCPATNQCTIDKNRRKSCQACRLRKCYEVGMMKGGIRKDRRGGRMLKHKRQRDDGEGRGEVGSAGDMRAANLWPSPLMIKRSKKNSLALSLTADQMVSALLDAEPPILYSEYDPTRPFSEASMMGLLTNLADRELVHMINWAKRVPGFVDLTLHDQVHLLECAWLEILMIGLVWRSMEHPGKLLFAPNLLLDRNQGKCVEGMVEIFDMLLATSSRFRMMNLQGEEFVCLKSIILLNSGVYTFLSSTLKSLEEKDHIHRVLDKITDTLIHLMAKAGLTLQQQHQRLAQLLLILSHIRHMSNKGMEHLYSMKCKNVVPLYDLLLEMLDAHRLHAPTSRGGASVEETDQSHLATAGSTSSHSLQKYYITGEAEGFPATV

Take `O=C(CBr)c1ccccc1`: the Potency result in experiment [1], in experiment [2], in experiment [3], in experiment [4], in experiment [5] and in [6] was “inactive” throughout. Moreover, in experiment [7], the Potency was 34.6 µM (active).
In the case of `CCOC(=O)C(Cl)C(C)=O` (stereo not drawn), the Potency entry in [1], in [2], in experiment [3], in experiment [5], in experiment [8] and in [6] was “inactive” in each case. For the same compound, the Potency result in experiment [7] is “inactive”.
Take `CCOc1nc(F)cc2nc(S(=O)(=O)Nc3c(Cl)cccc3Cl)nn12`: the Potency result in experiment [1], in experiment [2], in [3], in experiment [4], in experiment [6] and in experiment [7] was “inactive” throughout.
Take `N#CCC#N`: the Potency entry in [1], in [2], in experiment [3], in experiment [5], in experiment [8] and in experiment [6] was “inactive” in each case. Moreover, the Potency result in experiment [7] is “inactive”.
Regarding `NCC(CC(=O)O)c1ccc(Cl)cc1` (stereo not drawn), the viability change, negative = cytotoxic in experiment [1] is 0.181% [at 0.349 µM]; in experiment [5], 4.25% [at 0.349 µM]; in experiment [8], 1.24% [at 0.349 µM]. Moreover, in experiment [9], the compound was classed as inactive. In addition, the activity change, negative = inhibition in [3] was 13.2% [at 0.349 µM]; in [7], 38.7% [at 0.349 µM]. Besides, the activity change, negative = cytotoxicity in [4] is -1.28% [at 0.349 µM]. Also, the activity change in experiment [6] is -1.29% [at 0.349 µM, active compounds read high].
On to `COc1c(C(C)(C)C)cc([N+](=O)[O-])c(C)c1[N+](=O)[O-]`, for which the Potency result in [1], in experiment [2], in [3], in experiment [5], in experiment [8] and in [6] was “inactive” throughout. In experiment [7], the Potency entry was “inactive”.
Turning to `BrCCCCBr`, the Potency result in experiment [1], in experiment [2], in experiment [3], in experiment [5], in experiment [8] and in experiment [7] was “inactive” throughout.
